Assay results reported in the supplement of paper PMC8728848.
The sample as a whole holds a higher share of the strongest signals than the screen did.

What was measured:
Test in all cases: glycan array binding signal (z-score within array); higher = stronger binding
Details in all cases: glycan notation: IUPAC condensed, linker removed
Fuc(a1-2)Gal(b1-4)GlcNAc = biological target: Fuc(a1-2)Gal(b1-4)GlcNAc
Outline: (§1)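 Glycan array data came from 3228 arrays in the Consortium for Functional Glycomics database, and only arrays with an available protein sequence were kept. Glycan names were put into IUPAC-condensed notation, and columns mapping to the same glycan were averaged. The binding signal is a within-array Z-score, averaged across arrays of one protein sequence run at different concentrations or buffers and across linkers. A negative Z-score can be read as non-binding.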

[1] = biological target: Fuc(a1-2)Gal(b1-4)GlcNAc(b1-3)Gal(b1-4)GlcNAc(b1-2)Man(a1-3)[Fuc(a1-2)Gal(b1-4)GlcNAc(b1-3)Gal(b1-4)GlcNAc(b1-2)Man(a1-6)]Man(b1-4)GlcNAc(b1-4)GlcNAc
Outline: as §1

[2] = biological target: Fuc(a1-2)[Gal(a1-3)]Gal(b1-3)GalNAc(b1-3)Gal(a1-4)Gal(b1-4)Glc
Outline: as §1

[3] = biological target: Fuc(a1-2)[GalNAc(a1-3)]Gal(b1-4)GlcNAc(b1-2)Man
Outline: as §1

Fuc(a1-4)GlcNAc = biological target: Fuc(a1-4)GlcNAc
Outline: as §1

[4] = biological target: Gal(a1-3)Gal(b1-3)GlcNAc(b1-6)GalNAc
Outline: as §1

[5] = biological target: Gal(a1-3)[Gal(a1-4)]Gal(b1-4)GlcNAc
Outline: as §1

Gal(a1-4)GlcNAc = biological target: Gal(a1-4)GlcNAc
Outline: as §1

[6] = biological target: Gal(b1-3)GlcNAc(b1-3)Gal(b1-4)GlcNAc(b1-2)[Gal(b1-3)GlcNAc(b1-3)Gal(b1-4)GlcNAc(b1-6)]Man(a1-6)[Gal(b1-3)GlcNAc(b1-3)Gal(b1-4)GlcNAc(b1-2)Man(a1-3)]Man(b1-4)GlcNAc(b1-4)[Fuc(a1-6)]GlcNAc
Outline: as §1

[7] = biological target: Gal(b1-3)GlcNAc(b1-3)Gal(b1-4)GlcNAc(b1-6)[Gal(b1-3)GlcNAc(b1-3)]Gal(b1-4)Glc
Outline: as §1

[8] = biological target: Gal(b1-4)GlcNAc(b1-2)Man(a1-3)[Gal(b1-4)GlcNAc(b1-2)Man(a1-6)]Man(b1-4)GlcNAc(b1-4)GlcNAc
Outline: as §1

[9] = biological target: Gal(b1-4)GlcNAc(b1-2)[Gal(b1-4)GlcNAc(b1-4)]Man(a1-3)[GlcNAc(b1-4)][Gal(b1-4)GlcNAc(b1-2)Man(a1-6)]Man(b1-4)GlcNAc(b1-4)GlcNAc
Outline: as §1

[10] = biological target: Gal(b1-4)GlcNAc(b1-3)Gal(b1-4)GlcNAc(b1-3)Gal(b1-4)GlcNAc
Outline: as §1

[11] = biological target: Gal(b1-4)GlcNAc(b1-3)Gal(b1-4)GlcNAc(b1-3)Gal(b1-4)GlcNAc(b1-3)Gal(b1-4)GlcNAc(b1-3)Gal(b1-4)GlcNAc(b1-2)[Gal(b1-4)GlcNAc(b1-3)Gal(b1-4)GlcNAc(b1-3)Gal(b1-4)GlcNAc(b1-3)Gal(b1-4)GlcNAc(b1-3)Gal(b1-4)GlcNAc(b1-6)]Man(a1-6)[Gal(b1-4)GlcNAc(b1-3)Gal(b1-4)GlcNAc(b1-3)Gal(b1-4)GlcNAc(b1-3)Gal(b1-4)GlcNAc(b1-3)Gal(b1-4)GlcNAc(b1-2)Man(a1-3)]Man(b1-4)GlcNAc(b1-4)[Fuc(a1-6)]GlcNAc
Outline: as §1

[12] = biological target: Gal(b1-4)GlcNAc(b1-3)[GlcNAc(b1-6)]Gal(b1-4)GlcNAc
Outline: as §1

[13] = biological target: Gal(b1-4)GlcNAc(b1-6)GalNAc
Outline: as §1

Gal4S(b1-4)GlcNAc = biological target: Gal4S(b1-4)GlcNAc
Outline: as §1

GalNAc(a1-3)Gal = biological target: GalNAc(a1-3)Gal
Outline: as §1

[14] = biological target: GalNAc(b1-4)GlcNAc(b1-3)GalNAc(b1-4)GlcNAc
Outline: as §1

[15] = biological target: GlcNAc(b1-3)Gal(b1-4)GlcNAc(b1-2)[GlcNAc(b1-3)Gal(b1-4)GlcNAc(b1-6)]Man(a1-6)[GlcNAc(b1-3)Gal(b1-4)GlcNAc(b1-2)Man(a1-3)]Man(b1-4)GlcNAc(b1-4)GlcNAc
Outline: as §1

[16] = biological target: GlcNAc(b1-3)Gal(b1-4)GlcNAc(b1-3)Gal(b1-4)GlcNAc(b1-2)Man(a1-3)[GlcNAc(b1-3)Gal(b1-4)GlcNAc(b1-3)Gal(b1-4)GlcNAc(b1-2)Man(a1-6)]Man(b1-4)GlcNAc(b1-4)GlcNAc
Outline: as §1

[17] = biological target: GlcNAc(b1-3)Gal(b1-4)GlcNAc(b1-3)Gal(b1-4)GlcNAc(b1-3)Gal(b1-4)GlcNAc(b1-2)Man(a1-3)[GlcNAc(b1-3)Gal(b1-4)GlcNAc(b1-3)Gal(b1-4)GlcNAc(b1-3)Gal(b1-4)GlcNAc(b1-2)Man(a1-6)]Man(b1-4)GlcNAc(b1-4)[Fuc(a1-6)]GlcNAc
Outline: as §1

[18] = biological target: GlcNAc(b1-3)Gal(b1-4)GlcNAc(b1-3)Gal(b1-4)GlcNAc(b1-3)Gal(b1-4)GlcNAc(b1-3)Gal(b1-4)GlcNAc(b1-2)Man(a1-3)[GlcNAc(b1-3)Gal(b1-4)GlcNAc(b1-3)Gal(b1-4)GlcNAc(b1-3)Gal(b1-4)GlcNAc(b1-3)Gal(b1-4)GlcNAc(b1-2)Man(a1-6)]Man(b1-4)GlcNAc(b1-4)[Fuc(a1-6)]GlcNAc
Outline: as §1

[19] = biological target: GlcNAc(b1-3)Gal(b1-4)GlcNAc(b1-3)Gal(b1-4)GlcNAc(b1-3)Gal(b1-4)GlcNAc(b1-3)Gal(b1-4)GlcNAc(b1-2)[GlcNAc(b1-3)Gal(b1-4)GlcNAc(b1-3)Gal(b1-4)GlcNAc(b1-3)Gal(b1-4)GlcNAc(b1-3)Gal(b1-4)GlcNAc(b1-6)]Man(a1-6)[GlcNAc(b1-3)Gal(b1-4)GlcNAc(b1-3)Gal(b1-4)GlcNAc(b1-3)Gal(b1-4)GlcNAc(b1-3)Gal(b1-4)GlcNAc(b1-2)Man(a1-3)]Man(b1-4)GlcNAc(b1-4)[Fuc(a1-6)]GlcNAc
Outline: as §1

[20] = biological target: GlcNAc(b1-4)[GlcNAc(b1-6)]GalNAc
Outline: as §1

Kdn(a2-3)Gal(b1-4)GlcNAc = biological target: Kdn(a2-3)Gal(b1-4)GlcNAc
Outline: as §1

[21] = biological target: Neu5Ac(a2-3)Gal(b1-3)[Fuc(a1-4)]GlcNAc
Outline: as §1

[22] = biological target: Neu5Ac(a2-3)Gal(b1-3)[Fuc(a1-4)]GlcNAc(b1-3)Gal(b1-3)[Fuc(a1-4)]GlcNAc
Outline: as §1

[23] = biological target: Neu5Ac(a2-3)Gal(b1-3)[Neu5Ac(a2-6)]GalNAc
Outline: as §1

[24] = biological target: Neu5Ac(a2-3)Gal(b1-4)GlcNAc(b1-2)Man(a1-3)[Neu5Ac(a2-3)Gal(b1-4)GlcNAc(b1-2)Man(a1-6)]Man(b1-4)GlcNAc(b1-4)GlcNAc
Outline: as §1

[25] = biological target: Neu5Ac(a2-3)Gal(b1-4)GlcNAc(b1-3)Gal(b1-4)GlcNAc
Outline: as §1

[26] = biological target: Neu5Ac(a2-3)Gal(b1-4)GlcNAc(b1-3)[Neu5Ac(a2-3)Gal(b1-4)GlcNAc(b1-6)]GalNAc
Outline: as §1

[27] = biological target: Neu5Ac(a2-3)Gal(b1-4)[Fuc(a1-3)]GlcNAc
Outline: as §1

[28] = biological target: Neu5Ac(a2-6)Gal(b1-4)GlcNAc(b1-2)Man(a1-3)[GlcNAc(b1-4)][Neu5Ac(a2-6)Gal(b1-4)GlcNAc(b1-2)Man(a1-6)]Man(b1-4)GlcNAc(b1-4)GlcNAc
Outline: as §1

[29] = biological target: Neu5Ac(a2-6)Gal(b1-4)GlcNAc(b1-2)Man(a1-3)[Neu5Ac(a2-3)Gal(b1-4)GlcNAc(b1-2)Man(a1-6)]Man(b1-4)GlcNAc(b1-4)GlcNAc
Outline: as §1

[30] = biological target: Neu5Ac(a2-6)Gal(b1-4)GlcNAc(b1-2)Man(a1-3)[Neu5Ac(a2-6)Gal(b1-4)GlcNAc(b1-2)Man(a1-6)]Man(b1-4)GlcNAc(b1-4)GlcNAc
Outline: as §1

[31] = biological target: Neu5Ac(a2-6)Gal(b1-4)GlcNAc(b1-2)Man(a1-3)[Neu5Ac(a2-6)Gal(b1-4)GlcNAc(b1-2)Man(a1-6)]Man(b1-4)GlcNAc(b1-4)[Fuc(a1-6)]GlcNAc
Outline: as §1

[32] = biological target: Neu5Ac(a2-6)Gal(b1-4)GlcNAc(b1-3)Gal(b1-4)GlcNAc(b1-3)Gal(b1-4)GlcNAc
Outline: as §1

[33] = biological target: Neu5Ac(a2-6)Gal(b1-4)GlcNAc(b1-6)GalNAc
Outline: as §1

[34] = biological target: Neu5Ac(a2-6)Gal(b1-4)GlcNAc6S
Outline: as §1

[35] = biological target: Neu5Ac(a2-8)Neu5Ac(a2-3)Gal(b1-4)GlcNAc
Outline: as §1

[36] = biological target: Neu5Ac(a2-8)Neu5Gc(a2-3)Gal(b1-4)GlcNAc
Outline: as §1

[37] = biological target: Neu5Gc(a2-3)Gal(b1-3)GlcNAc
Outline: as §1

[38] = biological target: Neu5Gc(a2-3)Gal(b1-3)[Fuc(a1-4)]GlcNAc
Outline: as §1

[39] = biological target: Neu5Gc(a2-8)Neu5Gc(a2-3)Gal(b1-4)GlcNAc(b1-3)Gal(b1-4)GlcNAc
Outline: as §1

[40] = biological target: Neu5Gc(a2-8)Neu5Gc(a2-6)Gal(b1-4)GlcNAc
Outline: as §1

B1: PX9961W-pdi-543-27-543 (Parabacteroides distasonis) (protein)
chain: EGNATTTSYFLNDQQAIDAIDGLYERFHQEGCYGRELFWEQGAACDIVWGRTRGYNSLATLAYTGDESPLRDVFSRMYSTMSRANWIIQELVKKEKGTTLTAVEKRSLGEAYFSRGWAHYLIAYRYGTDKQGVPFVRYEDFPDDYDNSIPPQQATVMDNYKLIIEDMDKAIAYLPIFESYDADNRGRAHQAAAVAFKAKTYAYWATWDATQWNNVIEMVNQLENNYNRDLAPTFAELFSSDLKDYWNAEYLWTIPSIGGALPGGTEFPGIILENKGWGKYNGWGQMKPSYDIYEEMAKDGKGNDRLVRSILEYNQEFPFFGETRKFWSTSDLEAGFMINKYMDAFKYSDPVGEGAVSANGDWPTVRVNFPIIRFAEMLLFRAEAYLMTGQADKATADINRIRLRSNLTPLTGTATMKDLYHERRCELAFEFTDHLFDLKRWNRSSNADIKTLADKELNAHPRIRRYEDRANPESAFTIIGYEDYTNKNAYQAHMMVFPYPSEEITKSNGQLKQNEGY
glycan array binding signal (z-score) (Fuc(a1-2)Gal(b1-4)GlcNAc): -0.724
glycan array binding signal (z-score) [1]: 0.321
glycan array binding signal (z-score) [2]: -0.488
glycan array binding signal (z-score) [3]: 0.843
glycan array binding signal (z-score) (Fuc(a1-4)GlcNAc): -0.806
glycan array binding signal (z-score) [4]: -0.936
glycan array binding signal (z-score) [5]: 4.9
glycan array binding signal (z-score) (Gal(a1-4)GlcNAc): -0.436
glycan array binding signal (z-score) [6]: 3.68
glycan array binding signal (z-score) [7]: 2.47
glycan array binding signal (z-score) [8]: 0.803
glycan array binding signal (z-score) [9]: -0.379
glycan array binding signal (z-score) [10]: 0.348
glycan array binding signal (z-score) [11]: 2.95
glycan array binding signal (z-score) [12]: -1.13
glycan array binding signal (z-score) [13]: 0.97
glycan array binding signal (z-score) (Gal4S(b1-4)GlcNAc): -0.282
glycan array binding signal (z-score) (GalNAc(a1-3)Gal): -0.723
glycan array binding signal (z-score) [14]: -0.156
glycan array binding signal (z-score) [15]: 2.42
glycan array binding signal (z-score) [16]: 2.38
glycan array binding signal (z-score) [17]: 1.14
glycan array binding signal (z-score) [18]: 2.16
glycan array binding signal (z-score) [19]: 2.07
glycan array binding signal (z-score) [20]: 0.793
glycan array binding signal (z-score) (Kdn(a2-3)Gal(b1-4)GlcNAc): -0.351
glycan array binding signal (z-score) [21]: -0.779
glycan array binding signal (z-score) [22]: 2.45
glycan array binding signal (z-score) [23]: -1.05
glycan array binding signal (z-score) [24]: -0.589
glycan array binding signal (z-score) [25]: -0.712
glycan array binding signal (z-score) [26]: -0.167
glycan array binding signal (z-score) [27]: -0.648
glycan array binding signal (z-score) [28]: -0.023
glycan array binding signal (z-score) [29]: -0.733
glycan array binding signal (z-score) [30]: -0.249
glycan array binding signal (z-score) [31]: 0.138
glycan array binding signal (z-score) [32]: -0.315
glycan array binding signal (z-score) [33]: 0.508
glycan array binding signal (z-score) [34]: -0.912
glycan array binding signal (z-score) [35]: -0.026
glycan array binding signal (z-score) [36]: 14.4
glycan array binding signal (z-score) [37]: -0.935
glycan array binding signal (z-score) [38]: -0.874
glycan array binding signal (z-score) [39]: -0.859
glycan array binding signal (z-score) [40]: 0.393
